# Results as given in PubChem BioAssay (EPA / NIEHS).
# Inconclusive results are not listed. Calls of active or inactive are those of the source. The calls were made as follows: active = hit-call score of the fitted dose curve at least 0.9, where 1 is the maximum; inconclusive = response in the unintended direction; inactive = score below 0.9.
# Assay: ACEA_ER_AUC_viability: ACEA Biosciences xCELLigence Real-Time Cell Analysis on Estrogen Receptor Agonism for Viability (AID 2283782);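 also: continuous compound exposure with impedance area under curve over 80 h; hit means loss of impedance signal meaning reduced cell growth or viability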
# Procedure, shortened: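 T-47D; phenol red-free RPMI1640 + 10% CS-FBS; 8 conc., 1:4 serial, max 100 uM final, ≤0.5% DMSO; n = 2; continuous exposure; impedance monitored to 80 h post-dose; AUC vs DMSO.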
Compound,outcome,AC50
C=C(C)C(=O)OCC(C)C,inactive,–
Cc1ccc(N/N=c2\c(=O)cc/c(=N/Nc3ccc(S(=O)(=O)O)cc3)c2=O)c(C)c1,inactive,–
C=C1C2CCC(C2)C1(C)C (stereo unspecified),inactive,–
C=CC(=O)OCCOC(=O)C=C,–,32.3 µM (active)
CCCCCc1ccc(Cl)cc1,inactive,–
CCCCCCC1(C)CCC(=O)O1 (stereo unspecified),inactive,–
CCCCCCCC[N+](C)(CCCCCCCC)CCCCCCCC,–,1.92 µM (active)
O=C1CCCCCCCCCCCCCCCO1,inactive,–
O=[N+]([O-])C1(Br)COCOC1,–,8.14 µM (active)
C1=Cc2ccccc2C1,inactive,–
Cc1c(C)c([N+](=O)[O-])c(C(C)(C)C)c([N+](=O)[O-])c1C,inactive,–
C1CN(SSN2CCOCC2)CCO1,–,82.4 µM (active)
C=CC(C)(CCC=C(C)C)OC(=O)C(C)C (stereo unspecified),inactive,–
CNC(=S)N(C)C,inactive,–
C=C[C@](C)(O)CC[C@@H]1[C@@]2(C)CCCC(C)(C)[C@@H]2CC[C@@]1(C)O,–,37.6 µM (active)
Nc1ncn([C@@H]2O[C@H](CO)[C@@H](O)[C@H]2O)c(=O)n1,–,3.22 µM (active)
O=S(=O)(O)c1ccc2cc(O)c(S(=O)(=O)O)cc2c1,–,50 µM (active)
Cc1ccc(OC(=O)CC(C)C)cc1,–,73.8 µM (active)

Compound,outcome,AC50
O=C1C=CC(=O)O1,inactive,–
O=[N+]([O-])c1ccc(CO)cc1,inactive,–
O=C1CCCC1,inactive,–
CCCCCCCCCCCCCCCC(=O)OCC,inactive,–
O=CN1CCCCC1,inactive,–
C=C(C)c1cccc(C(C)(C)N=C=O)c1,inactive,–
CCCCCCCCC(=O)OCC,–,50 µM (active)
OC1CCCCCCCCCCC1,inactive,–
CC=CCO,inactive,–
CC[C@H]1OC(=O)[C@H](C)[C@@H](O[C@H]2C[C@@](C)(OC)[C@@H](O)[C@H](C)O2)[C@H](C)[C@@H](O[C@@H]2O[C@H](C)C[C@H](N(C)C)[C@H]2O)[C@](C)(O)C[C@@H](C)C(=NOCOCCOC)[C@H](C)[C@@H](O)[C@]1(C)O,inactive,–
CC(C)c1ccc(C=O)cc1,inactive,–
O=C1CCCN1CCO,inactive,–
CCOc1nc(F)cc2nc(S(=O)(=O)Nc3c(Cl)cccc3C(=O)OC)nn12,inactive,–
NC(=O)N=NC(N)=O,inactive,–
CCOC(=O)Cc1cccc2ccccc12,–,50 µM (active)
S=C(NC1CCCCC1)NC1CCCCC1,inactive,–
CO[Si](OC)(OC)c1ccccc1,inactive,–
CC(C)=CC1CC(C)CCO1 (stereo unspecified),inactive,–
